BJeLR viability: kills HRASV12-expressing BJeLR cells; BJeLR (HRASV12) viability, CellTiter-Glo ATP luminescence, 48 h; inhibition, % (no concentration beside the values); 300,000 compounds, 0.17% hits; AID 1554; in the data active = inhibition above about 50%
MazEF act: increases E. coli MazEF RNase cleavage of RNA; P0AE70; FAM/BHQ RNA-DNA oligo cleavage fluorescence, 5 h; activation, % at 20 µM; 350,000 compounds, 0.32% hits; AID 504720; in the data active = activation above about 50%
Target sequence (P0AE70 whole entry, looked up): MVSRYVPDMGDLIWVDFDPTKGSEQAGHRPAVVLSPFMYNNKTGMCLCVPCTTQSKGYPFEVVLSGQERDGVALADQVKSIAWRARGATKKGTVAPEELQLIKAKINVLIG
CCHFV vOTU inh: CCHFV vOTU protease inhibition | Pep-AMC fluorescence | inhibition, % at 11.5 µM | 370,000 compounds, 0.55% hits; in the data active = inhibition above about 30%
3CLpro inhibitor: SARS-CoV 3CLpro protease inhibition. inhibition, % at 6 µM. 290,000 compounds, 0.14% hits. P0C6X7. AID 1706. recombinant SARS-CoV 3CLpro, quenched FRET peptide cleavage; in the data active = inhibition above about 12%
VHR inh abs: DUSP3 (human) phosphatase inhibition; P51452; recombinant VHR phosphatase, pNPP absorbance; inhibition, % at 13.3 µM; 290,000 compounds, 0.52% hits; AID 1654; in the data active = inhibition above about 50%
Target sequence (P51452 whole entry, looked up): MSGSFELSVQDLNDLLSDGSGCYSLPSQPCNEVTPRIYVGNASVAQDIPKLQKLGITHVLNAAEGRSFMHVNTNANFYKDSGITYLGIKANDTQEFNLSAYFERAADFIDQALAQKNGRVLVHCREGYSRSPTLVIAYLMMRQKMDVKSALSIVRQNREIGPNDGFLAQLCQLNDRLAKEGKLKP
Each line names hits and unclear results; the compound was inactive in the other large screens. Rows were chosen to be rich in hits. Some 1.4% of all compounds tested hit in one or more screens of this group.

CC(C)NC(=O)N[C@@H]1C[C@@H]2O[C@@H](CO)CC[C@@H]2O[C@@H]1CCc1ccc(-c2ccccc2F)cc1	none (no result: BJeLR viability, MazEF act, 3CLpro inhibitor, VHR inh abs)
O=[N+]([O-])c1ccc(N=Nc2c(Cl)cc(O)cc2Cl)cc1	BJeLR viability 102
Cc1cccc(NS(=O)(=O)c2ccc(NC(=O)CN(c3cc([N+](=O)[O-])ccc3C)S(C)(=O)=O)cc2)c1	BJeLR viability 69
Cn1cccc1C(=O)N1CCN(S(=O)(=O)c2cccs2)CC1	none (no result: BJeLR viability, MazEF act, 3CLpro inhibitor, VHR inh abs)
O=C(OCc1cn(Cc2cc(F)cc(F)c2)nn1)N1CCOCC1	none (no result: BJeLR viability, MazEF act, 3CLpro inhibitor, VHR inh abs)
CC1=C(C(=O)N2CCOCC2)C(c2ccc(Br)cc2)NC(=S)N1c1ccccc1 (stereo not drawn)	none
CCc1ccccc1NC(=O)C1CCCN(c2ncccn2)C1 (stereo not drawn)	VHR inh abs 50
CCCn1c(C)cc(C(=O)COc2ccc(C)nc2[N+](=O)[O-])c1C	VHR inh abs 53.8
C=C1C(=O)OC2CC3(C)OC3CCC(C)=CC(OC(C)=O)C12 (stereo not drawn)	none (no result: BJeLR viability, 3CLpro inhibitor, VHR inh abs)
CCN(Cc1ccccc1)C(=O)C1CCCN(c2ncccn2)C1 (stereo not drawn)	none (no result: BJeLR viability, MazEF act, 3CLpro inhibitor, VHR inh abs)
Cc1ccc(S(=O)(=O)N/N=C2/CCCCC2C2CCCCC2)cc1[N+](=O)[O-] (stereo not drawn)	none
Clc1ccc(CCNc2nc3ccccc3n3nnnc23)cc1	VHR inh abs 50
CC(C)Oc1ccc(CCC(=O)N/N=C/c2ccc3c(c2)OCO3)cc1	VHR inh abs 51
COC(=O)[C@]12C[C@H](CC(=O)NCc3ccc(OC)c(OC)c3)C(=O)N(Cc3ccc(Cl)cc3Cl)C1=C[C@H](C(C)C)O[C@@H]2C1CC1	none (no result: BJeLR viability, MazEF act, 3CLpro inhibitor, VHR inh abs)
O=C(OCCNc1ccc(C(F)(F)F)cc1[N+](=O)[O-])c1cc2ccccc2oc1=O	MazEF act 251
CCCCN(C(=O)Cn1nnc2ccccc21)C(C(=O)NCCOC)c1cccs1 (stereo not drawn)	none
Cc1ccccc1CS(=O)(=O)Cc1ccc(C(=O)Nc2ccc(F)cc2F)o1	none (no result: BJeLR viability, MazEF act, 3CLpro inhibitor, VHR inh abs)
Cc1ccc(-n2c(SCC(=O)c3ccc4c(c3)OCO4)nc3ccccc3c2=O)cc1	none (no result: BJeLR viability, MazEF act, 3CLpro inhibitor, VHR inh abs)
COC(=O)[C@]12C[C@H](CC(=O)NCc3ccccc3)C(=O)N(CCC3=CCCCC3)C1=C[C@H](C1CCCC1)O[C@@H]2C	none (no result: BJeLR viability, MazEF act, 3CLpro inhibitor, VHR inh abs)
CCCN1CCCc2cc(CN)ccc21	CCHFV vOTU inh 100
Cc1ccc2nc(C(Cl)(Cl)Cl)nc(N/N=C/c3ccc([N+](=O)[O-])cc3)c2c1	MazEF act 55.2 (no result: BJeLR viability, 3CLpro inhibitor, VHR inh abs)
Cc1cc(C(=O)NN=Cc2ccccc2C(=O)O)n[nH]1	none (no result: BJeLR viability, MazEF act, 3CLpro inhibitor, VHR inh abs)
O=S1(=O)N=C(Nc2ccc(S(=O)(=O)N3CCCCC3)cc2)c2ccccc21	VHR inh abs 53.4
CCCCNC(=O)N1CCCC1C(=O)Nc1cccc(OC)c1 (stereo not drawn)	none (no result: BJeLR viability, MazEF act, 3CLpro inhibitor, VHR inh abs)
COc1ccc(COC(=O)c2cc([N+](=O)[O-])ccc2N2CCOCC2)cc1F	BJeLR viability 55 (no result: 3CLpro inhibitor, VHR inh abs)
CCn1cc(/C=c2/sc3n(c2=O)C2c4ccccc4OC(C)(N=3)C2C(=O)OC)c(C)n1 (stereo not drawn)	VHR inh abs 53
COc1ccc(S[C@]2(C(=O)N(C)C)CC(=O)N(C(=O)/C=C/c3ccccc3)[C@@H]2c2ccc(OC)cc2)cc1	none (no result: BJeLR viability, MazEF act, 3CLpro inhibitor, VHR inh abs)
COc1cc(OC)c(OC)cc1/C=C(\C#N)C(=O)NCc1cccs1	MazEF act 84
COc1ccc(-n2c(O)c(/C=C3\C=Nc4ccccc43)c(=O)[nH]c2=O)cc1	MazEF act 303.9
Cn1c(=O)c2c(nc(NCc3ccccc3)n2C)n(C)c1=O	none
CN1C/C(=C/c2ccncc2)C(=O)/C(=C/c2ccncc2)C1	BJeLR viability 72
CCCCCCCCCC[n+]1cccc2c3ccccc3ccc21	BJeLR viability 59.7
Cc1cc(=O)[nH]c(N=N/C(=N/Nc2ccc(O)cc2)c2ccccc2)n1	none
Cc1ccc(CN2CCCCC(NC(=O)Nc3cccc(F)c3)C2=O)cc1 (stereo not drawn)	none (no result: BJeLR viability, MazEF act, 3CLpro inhibitor, VHR inh abs)
CCCCCC(=O)NC1CCCCN(Cc2ccccc2C)C1=O (stereo not drawn)	none (no result: BJeLR viability, MazEF act, 3CLpro inhibitor, VHR inh abs)
CCN(CC)c1ccc(NC(=O)CCS(=O)(=O)c2ccc(Br)cc2)c(C)c1	VHR inh abs 52.3
Cc1cccc(NS(=O)(=O)c2cc(NC(=O)CC(=O)c3ccc([N+](=O)[O-])cc3)ccc2C)c1	none (no result: MazEF act, CCHFV vOTU inh)
CCOC(=O)N1CCN(c2nc3ccccc3nc2C(C#N)C(=O)NCCc2ccccc2)CC1 (stereo not drawn)	none
O=C1c2ccccc2N(Cc2ccc(Cl)cc2)C2=NCCN12	MazEF act 146
Cc1cc(NS(=O)(=O)c2ccc(NC(=O)CSc3nnc(-c4ccccn4)n3-c3ccccc3)cc2)nc(C)n1	none (no result: BJeLR viability, MazEF act, 3CLpro inhibitor, VHR inh abs)
COc1ccc(/C=C2\SC(c3ccc(C)cc3)=NC2=O)cc1OC	MazEF act active
Cc1ccc(C)n1-c1ccc(-c2ccn[nH]2)cc1	MazEF act 91.1
CN1C/C(=C\c2ccc(N3CCOCC3)cc2)C(=O)/C(=C/c2ccc(N3CCOCC3)cc2)C1	MazEF act 57
Cc1ccc(NC2CCCN(C(=O)CCCN3CCCCC3=O)C2)cc1C (stereo not drawn)	none
COc1ccc(S[C@]2(C(=O)NCCCN(C)C)CC(=O)N[C@@H]2c2ccc(OC)cc2)cc1	none (no result: BJeLR viability, MazEF act, 3CLpro inhibitor, VHR inh abs)
Nn1c(SCc2c(Cl)cccc2Cl)nnc1-c1n[nH]c2c1CCC2	none (no result: BJeLR viability, MazEF act, 3CLpro inhibitor, VHR inh abs)
CCc1ccc(/C=C2/SC(=S)N(CCC(=O)Nc3ccc(C(=O)O)cc3)C2=O)cc1	none (no result: MazEF act)
COc1ccc(C=NNC(=O)c2cc(-c3ccc(C)c(C)c3)n[nH]2)cc1OCc1ccccc1	none (no result: BJeLR viability, MazEF act, 3CLpro inhibitor, VHR inh abs)
CCC(O)(c1ccc(NC(=O)OC(C)(C)C)cc1)c1cc(OC)cc(OC)c1 (stereo not drawn)	none (no result: BJeLR viability, MazEF act, 3CLpro inhibitor, VHR inh abs)
CCCCN(C)S(=O)(=O)c1cc2c3c(c1)CCC(=O)N3CCC2	VHR inh abs 56
CCC(C)(C)C1CCC(=NNS(=O)(=O)c2ccc(C)c([N+](=O)[O-])c2)CC1 (stereo not drawn)	MazEF act 125.1
CCOc1cc(/C=C2\CN(C)C/C(=C\c3ccc(O)c(OCC)c3)C2=O)ccc1O	BJeLR viability 61
O=C1/C(=C/c2ccco2)SC(=S)N1CC1CCCO1 (stereo not drawn)	none
CCC(C)c1ccc(N2C(=O)NC(=O)/C(=C/c3cccn3CCOc3ccc(C)cc3)C2=O)cc1 (stereo not drawn)	MazEF act 124
C=CCN(CC#Cc1cccnc1)Cc1ccc(OC)cc1OC	none (no result: BJeLR viability, MazEF act, 3CLpro inhibitor, VHR inh abs)
O=C(CSc1nnc(-c2ccco2)n1-c1ccc(Cl)cc1)Nc1ccc(S(=O)(=O)Nc2nccs2)cc1	none (no result: BJeLR viability, MazEF act, 3CLpro inhibitor, VHR inh abs)
COc1ccc2[nH]c(=O)c(CN(CCc3ccccc3)Cc3nnnn3CC3CCCO3)cc2c1 (stereo not drawn)	none
O=C(Nc1ccc(Cl)cc1)OC1CCC12CCC(c1ccccc1)CC2 (stereo not drawn)	none (no result: BJeLR viability, MazEF act, 3CLpro inhibitor, VHR inh abs)
CCOC(=O)CSc1nnc(CSc2nc(N)c3c(C)c(C)sc3n2)n1-c1ccccc1	VHR inh abs 54
COc1ccc(/C=C2\SC(=S)N(CCC(=O)Nc3ccc(C(=O)O)cc3)C2=O)cc1	VHR inh abs 52
CC(C)C(=O)NN(C(=O)c1ccccc1)c1ccccc1	none
O=C(CNC(=O)c1cccc(F)c1)OCC(=O)N1CCCCC1	VHR inh abs 50.8
